# Inconclusive results are not listed. Calls of active or inactive are those of the source. Calls come from the whole dose curve; as a rule, active = well fitted cell-killing curve with a large enough effect; inconclusive = small, poorly fitted or top-dose-only effect, or effect the other way; inactive = no such curve, though single readings can be large or run the other way.
# Assay: Quantitative High-Throughput drug screen in 47 multiple myeloma cell lines against the NCATS MIPE library collection: JJN3_DSMZ cell viability assay (AID 1918966; note: nearly all actives have a fitted effect of over 50% in size)
# Details: JJN3 myeloma cells viability, CellTiter-Glo ATP, 48 h; series mostly up to 45.8 µM; viability, % of DMSO: at the top concentration
# Excerpt: PI: Beverly A. Mock Ph.D.
# Laboratory of Cancer Biology and Genetics,
# Center for Cancer Research, National Cancer Institute,
# National Institute of Health, Bethesda, Maryland
# Drug resistance and disease progression are common in multiple myeloma (MM) patients, underscoring the need for new therapeutic combinations. […] We hypothesized that effective combinations would reduce MYC expression and enhance p16 activity. […] These preclinical data identify potentially useful drug combinations for evaluation in drug-resistant MM and reveal potential mechanisms of combined drug sensitivity.
# Described herein is the primary MIPE qHTS used to cherrypick compounds. Validated compounds were then further tested for potential synergistic activiy.
# [1] Peat TJ, Gaikwad SM, Dubois W, Gyabaah-Kessie N, Zhang S, Gorjifard S, Phyo Z, Andres M, Hughitt VK, Simpson RM, Miller MA, Girvin AT, Taylor A, Williams D, D'Antonio N, Zhang Y, Rajagopalan A, Flietner E, Wilson K, Zhang X, Shinn P, Klumpp-Thomas C, McKnight C, Itkin Z, Chen L, Kazandijian D, Zhang J, Michalowski AM, Simmons JK, Keats J, Thomas CJ, Mock BA. Drug combinations identified by high-throughput screening promote cell cycle transition and upregulate Smad pathways in myeloma. Cancer Lett. 2023 Aug 1;568:216284. doi: 10.1016/j.canlet.2023.216284. Epub 2023 Jun 24. PMID: 37356470; PMCID: PMC10408729.
# SEQUENCE No. (e.g., 1, 2, 3, etc.); […] (e.g., Cells, Incubation, Reagent, etc.); VALUE and DESCRIPTION.
# 1; Cells; 5 uL; white, solid bottom 1536-well Greiner assay plate.
# 2; Compounds; 23 nL; Kalypsis pin tool (Wako USA) equipped with a 1536-well pin head to transfer to the assay plates.
# 3; Incubation; 48 hours; 37C incubation.
# 4; Reagent;5uL; CellTiter Glo (Promega).
# 5; Detector; 425V; Luminescence; Viewlux PerkinElmer.
# NOTES (numbers refer to Sequence numbers above)
# 1. The cell-based screening methods employed in this study were like those previously published. Briefly, the corresponding myeloma cell lines were screened in 1,536-well plates with 500 cells, 5-uL per well for inhibition of cell viability (assessed by measuring ATP levels with CellTiterGlo).
# 2. NCATS MIPE 4.0 library of approved and investigational drugs were added using the Kalypsis pin tool. Wells treated with DMSO only for 100% viability and media only wells for 0% viability were used as controls.
# 3. The assay plates were covered and incubated for 48 hours in a 37C, 5% CO2 incubator with controlled humidity.
# 4. After 48 hours, CellTilter-GloTM luminescent substrate mix (Promega) reagent was added to the assay plate and plates we incubated for 5 min at room temperature.
# 5. Signal was measured as median relative luminescence units on a ViewLux (PerkinElmer) multiplate reader.
# [1] Heske CM, Davis MI, Baumgart JT, Wilson K, Gormally MV, Chen L, Zhang X, Ceribelli M, Duveau DY, Guha R, Ferrer M, Arnaldez FI, Ji J, Tran HL, Zhang Y, Mendoza A, Helman LJ, Thomas CJ. Matrix Screen Identifies Synergistic Combination of PARP Inhibitors and Nicotinamide Phosphoribosyltransferase (NAMPT) Inhibitors in Ewing Sarcoma. Clin Cancer Res. 2017 Dec 1;23(23):7301-7311. doi: 10.1158/1078-0432.CCR-17-1121. Epub 2017 Sep 12. PMID: 28899971; PMCID: PMC6636827.
# Potency is the fitted concentration of half-maximal effect.
SMILES,"viability, % of DMSO",Potency
CN1C(=O)CCS(=O)(=O)C1c1ccc(Cl)cc1 (centres undefined),124% (inactive),
C[C@](O)(CS(=O)(=O)c1ccc(F)cc1)C(=O)Nc1ccc(C#N)c(C(F)(F)F)c1,,4.69 µM (active)
C[C@]12CC[C@@H]3c4ccc(OC(=O)N(CCCl)CCCl)cc4CC[C@H]3[C@@H]1CC[C@@H]2OP(=O)(O)O,155% (inactive),
C[C@]12CC[C@H]3[C@@H](CC[C@@]45O[C@H]4C(O)=C(C#N)C[C@]35C)[C@H]1CC[C@H]2O,,18.7 µM (active)
CC(NC(C)(C)C)C(=O)c1cccc(Cl)c1 (centres undefined),107% (inactive),

# Assay: Quantitative High-Throughput drug screen in 47 multiple myeloma cell lines against the NCATS MIPE library collection: Karpas25_ECACC cell viability assay (AID 1918968; note: nearly all actives have a fitted effect of over 35% in size)
# Details: Karpas25 myeloma viability, CellTiter-Glo ATP, 48 h; series mostly up to 45.8 µM; viability (% of control): at the top concentration
# Method in brief: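 Primary qHTS used for cherry-picking: cells at 500/well, library compounds for 48 h (37C, 5% CO2), luminescent ATP assay.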
SMILES,Potency,viability (% of control)
C[C@](O)(CS(=O)(=O)c1ccc(F)cc1)C(=O)Nc1ccc(C#N)c(C(F)(F)F)c1,418 nM (active),
COc1cc(OC)c(OC)cc1C=O,,104% (inactive)
C[C@]12CC[C@@H]3c4ccc(OC(=O)N(CCCl)CCCl)cc4CC[C@H]3[C@@H]1CC[C@@H]2OP(=O)(O)O,,115% (inactive)
CN1C(=O)COc2c(C(=O)NC3CN4CCC3CC4)cc(Cl)cc21 (centres undefined),,118% (inactive)
C[C@]12CC[C@H]3[C@@H](CC[C@@]45O[C@H]4C(O)=C(C#N)C[C@]35C)[C@H]1CC[C@H]2O,,123% (inactive)
CC(NC(C)(C)C)C(=O)c1cccc(Cl)c1 (centres undefined),3720 nM (active),
CC(C)C[C@H](CN)CC(=O)O,,120% (inactive)
CC(C)c1cccc(C(C)C)c1O,,146% (inactive)
CCC1(c2ccc(N)cc2)CCC(=O)NC1=O (centres undefined),,98.3% (inactive)

# Reference: PubChem BioAssay (NCATS)
